Hits are enriched below; roughly 2.3% of the tested compounds scored in any of these assays.
M1 ag: human M1 muscarinic receptor agonism | P11229 | AID 588814 | CHO-K1 hM1, Fluo-8 calcium fluorescence, agonist mode; 0% DMSO, 100% acetylcholine EC100 | activation, % at 3 µM | hit rate 0.33% among 360,000;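 active means activation above the run's mean compound activation plus 3 SD, cut at about 16% in these data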;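 further: peak over basal fluorescence ratio within a 140 s kinetic read after compound addition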
Target sequence (P11229 whole entry, looked up): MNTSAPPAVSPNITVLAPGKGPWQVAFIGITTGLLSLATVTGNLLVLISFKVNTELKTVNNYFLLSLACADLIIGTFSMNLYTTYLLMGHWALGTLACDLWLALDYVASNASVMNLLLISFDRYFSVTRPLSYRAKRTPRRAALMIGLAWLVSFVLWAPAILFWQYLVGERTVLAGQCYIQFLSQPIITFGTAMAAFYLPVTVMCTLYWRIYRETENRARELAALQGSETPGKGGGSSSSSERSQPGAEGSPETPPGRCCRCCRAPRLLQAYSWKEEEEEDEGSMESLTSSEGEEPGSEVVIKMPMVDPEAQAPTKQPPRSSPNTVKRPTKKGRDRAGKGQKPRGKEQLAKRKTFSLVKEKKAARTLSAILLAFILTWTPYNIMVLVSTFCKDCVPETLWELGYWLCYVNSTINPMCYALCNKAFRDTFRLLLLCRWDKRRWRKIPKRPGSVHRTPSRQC
M1 PAM parental: counter-screen for M1 PAMs: effect in parental CHO-K1 cells | activation, % at 3 µM | AID 602247 | hit rate 0.02% among 360,000 | ATP EC20, Fluo-8 calcium fluorescence; 0% at ATP EC20, 100% at ATP max;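 active means activation above the run cutoff, the mean activation of all test compounds plus 3 SD, cut at about 40% in these data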;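 further: peak over basal fluorescence ratio in a 140 s read after ATP addition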
CHO-K1 Ca antag: nonselective inhibitor or artifact in parental CHO-K1 cells; ATP-induced calcium, Fluo-8 fluorescence; inhibition, % at 3 µM; hit rate 0.6% among 360,000; AID 602250;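 active means inhibition above a per-plate cutoff, the plate's mean sample inhibition plus 3 SD, cut at about 24% in these data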;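 further: 0% = DMSO plus EC80 ATP and 100% = DMSO alone without ATP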
M1 ag parental: counter-screen for M1 agonists: effect in parental CHO-K1 cells. Fluo-8 calcium fluorescence; scaled to maximal ATP response, vehicle zero. activation, % at 3 µM. hit rate 0.48% among 360,000; in the data active means activation above about 15%;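 further: untransfected CHO-K1 host cells lacking M1 receptor as counterscreen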
M1 antag: blocks human M1 muscarinic receptor; P11229; CHO-K1 hM1, Fluo-8 calcium fluorescence, ACh EC80 antagonist; inhibition, % at 3 µM; hit rate 1.3% among 360,000;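 active means percent inhibition above its own plate's cutoff, namely the mean of that plate's compound wells plus 3 SD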;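 further: peak over basal fluorescence ratio during 140 s after agonist addition; 0% = ACh EC80 plus DMSO and 100% = DMSO alone without agonist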
M1 PAM: positive allosteric modulators of human M1 muscarinic receptor | P11229 | CHO-K1 hM1, Fluo-8 calcium fluorescence, ACh EC20; 0% = ACh EC20, 100% = maximal ACh | activation, % at 3 µM | hit rate 0.088% among 360,000 | AID 588819; in the data active means activation above about 19%, passing the limit was not always enough
Starred values were filed as active, the others as inactive.

SMILES	M1 ag	M1 PAM parental	CHO-K1 Ca antag	M1 ag parental	M1 antag	M1 PAM
O=C(CN1CCN(C2CCCCC2)CC1)NCCC1=CCCCC1	45*	-10	2	0	-9	-14
O=C(/C=C/[C@H]1O[C@@H](n2ccc(=O)[nH]c2=O)[C@H](O)[C@@H]1O)NCC1CCCO1 (some centres undefined)	-2	-1	-7	0	-16	-2
Cn1c(Oc2ccc(Cl)cc2)c(C=O)c2ccccc21	-6	-9	27*	0	-5	-2
COc1ccccc1CN1CCC(CNS(=O)(=O)c2cc(-c3cc(C)no3)ccc2C)CC1	-3	7	-23	6	66*	-24
COc1ccc(Cl)cc1NC(=O)CSc1nnc(Cc2ccc(C)cc2)c(=O)[nH]1	-2	-15	7	0	7	0
Cc1ccc(C23CC4CC(CC(C(=O)OCC(=O)NC5CCS(=O)(=O)C5)(C4)C2)C3)cc1 (centres undefined)	-5	13	-1	0	-4	8
Cc1cc(-c2nnc(-c3cccc(Cl)c3)o2)no1	6	13	2	18*	-9	13
COc1ccc(CN(C(=O)CN2C(=O)c3ccccc3S2(=O)=O)C(C(=O)NCC2CCCO2)c2ccco2)cc1 (centres undefined)	0	-8	-23	2	-13	9
CC1(C)Cc2cccc(C(=O)Nc3ccc(F)cc3F)c2O1	-4	20	-1	4	20	-8
CCc1nc2c(OCC3COc4ccccc4O3)cccn2c1N(C)C(=O)c1cccs1 (centres undefined)	-9	-12	31*	0	-15	1
CN(C(=O)CSc1nc2ccccc2c(=O)n1C)C1CCS(=O)(=O)C1 (centres undefined)	6	11	-10	0	-14	7
CSc1cccc(NC(=O)Nc2ccc(Cl)cc2)c1	3	-3	26*	12	19	-11
CCCCOc1ccc(C(=O)N2CCC(C)CC2)cc1	-4	9	-2	0	0	7
C#CC[N+](C)(C)CCCCCCCCCC	-8	20	0	0	21	-17
Cc1ccc2c(c1)NC(=O)[C@@]1(C)[C@@H](c3ccccc3)[C@H]3COc4ccccc4[C@@H]3N1C2=O	-5	4	-11	0	5	-7
CCN1C(=O)c2ccccc2S(=O)c2ccc(C(=O)N3CCOCC3)cc21 (centres undefined)	-7	7	0	18*	7	-5
Oc1ccc(-c2n[nH]c(C(F)(F)F)c2-c2ccccc2)c(O)c1	-3	-4	28*	8	42*	-24
COc1ccc(C2c3ccc(O)cc3Oc3ncn4nc(-c5cccnc5)nc4c32)cc1OC (centres undefined)	-3	13	-6	4	-7	7
CCN(CC)Cc1ccccc1Sc1ccccc1	-7	9	4	0	98*	-26
COc1ccccc1C(CNC(=O)c1cccc(NS(=O)(=O)c2ccc(C)c(F)c2)c1)N(C)C (centres undefined)	-8	5	3	0	85*	-27
Cc1c(C(=O)NCc2ccc3c(c2)OCO3)oc2ccc(S(=O)(=O)N3CCCCC3)cc12	-2	-1	6	8	28*	-16
Cc1cccc(C(=O)Nc2ccc(S(=O)(=O)N3CCOCC3)cc2C)c1	-3	15	-17	1	-12	2
CN(C)c1ccc(C=C2SC(=S)N(Cc3ccco3)C2=O)cc1	20*	-6	12	12	17	-16
CC1CCN(CCOc2ccc(OCc3ccccc3)cc2)CC1	-11	20	-9	2	61*	-25
CC(=O)Nc1cccc(Oc2nc(NC(C)C)nc3cc(-c4ccccc4)sc23)c1	-3	17	-13	1	-4	0
CCNC(=O)C1(C)CCCN(C(=O)CCc2cccs2)C1 (centres undefined)	-3	-6	4	0	-12	8
Cc1ccc(-n2nnnc2SCn2nnc3ccccc3c2=O)cc1	-3	-2	-3	2	25	-9
COc1ccccc1NC(=O)CSc1nnc(C2CCCCC2)o1	-2	-9	24*	0	11	1

Assay outcomes: PubChem BioAssay, The Scripps Research Institute Molecular Screening Center
